Most compounds without a hit are left out; they make up all but 0.45% or so of the library.
EPAC1 antag – blocks human EPAC1 exchange factor; Potency, µM (top dose mostly 115 µM), without a hit: top-dose activity change, negative = inhibition, hits mostly inhibitors; O95398; actives 0.14% (n = 360,000); EPAC1 GEF assay, Rap1b-BODIPY-GDP exchange fluorescence; AID 720709;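 also: plate controls were vehicle for no effect and positive control for full effect; nearly all actives have a fitted effect of over 50% in size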
USP2a block – inhibitors of human ubiquitin-specific protease USP2a; Potency, µM (titrated, usually from 38.3 µM), for the others: at the top dose activity change, negative = inhibition, hits mostly inhibitors; AID 463254; USP2 core, Ub-CHOP2 coupled fluorogenic reporter, 485/531; actives 0.01% (n = 330,000);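 also: plate controls were DMSO wells for no effect and full inhibition by NEM control for full effect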
Target sequence (O75604 whole entry, looked up): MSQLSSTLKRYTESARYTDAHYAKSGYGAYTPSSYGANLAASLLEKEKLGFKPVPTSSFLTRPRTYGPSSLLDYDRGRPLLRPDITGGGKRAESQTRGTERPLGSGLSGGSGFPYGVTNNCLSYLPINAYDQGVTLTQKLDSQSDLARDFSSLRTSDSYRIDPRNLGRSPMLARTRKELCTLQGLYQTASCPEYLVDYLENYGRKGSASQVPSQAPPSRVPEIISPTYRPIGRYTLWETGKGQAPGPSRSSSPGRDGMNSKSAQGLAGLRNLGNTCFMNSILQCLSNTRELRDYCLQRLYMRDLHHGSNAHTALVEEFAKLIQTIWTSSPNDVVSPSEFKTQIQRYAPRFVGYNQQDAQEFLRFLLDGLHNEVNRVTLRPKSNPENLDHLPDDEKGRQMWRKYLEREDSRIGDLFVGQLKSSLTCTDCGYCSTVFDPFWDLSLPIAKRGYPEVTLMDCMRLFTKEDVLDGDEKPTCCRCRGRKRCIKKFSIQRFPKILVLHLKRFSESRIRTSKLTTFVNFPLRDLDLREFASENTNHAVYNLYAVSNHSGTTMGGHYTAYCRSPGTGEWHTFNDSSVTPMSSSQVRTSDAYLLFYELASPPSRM
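USP2 core (10nM final) preincubated 30min RT with compound in 20mM Tris-HCl pH 8.0, 2mM CaCl2, 2mM beta-mercaptoethanol, 0.05% CHAPS; 25nM Ub-CHOP2 plus 25nM reporter substrate added, fluorescence (Ex485/Em531) read after 60min.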
EPAC2 antag – EPAC2 (human) antagonism | Q8WZA2 | Potency, µM (doses to about 114 µM), without a hit: at the highest dose activity, negative = inhibition, most hits filed as inhibitors | EPAC2 GEF exchange of Rap1B-BODIPY-GDP, fluorescence | actives 0.18% (n = 360,000); also: % is scaled to controls: 0 for no effect and ±100 for the full control effect; nearly all actives have a fitted effect of over 45% in size
EPAC1 agonist – agonists of human EPAC1 | O95398 | Potency, µM (titrated, usually from 154 µM), inactives show top-dose activation, most hits filed as activators | AID 720707 | actives 0.073% (n = 360,000) | EPAC1 agonist qHTS, biochemical assay; response scale: 100% = response to 6.5 mM cAMP; also: nearly all actives have a fitted effect of over 60% in size
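Read-out is the fluorescence drop as BODIPY-GDP leaves Rap1B (480 nm excitation, 540 nm emission), recorded every 5 minutes over 30 minutes. Reactions held 100 nM EPAC1, 250 nM Rap1B–BODIPY-GDP and 50 uM GDP, with 6.5 mM cAMP setting full activation.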
EPAC2 ag – agonists of human EPAC2 (RAPGEF4); Q8WZA2; EPAC2 activation, biochemical qHTS; response scale: 100% = 6.5 mM cAMP response; Potency, µM (doses to about 154 µM), inactives show top-dose activation, most hits filed as activators; actives 0.079% (n = 360,000); also: nearly all actives have a fitted effect of over 50% in size
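Compounds were added across a concentration range to EPAC2 (100 nM), RAP1B-BODIPY-GDP (250 nM) and GDP (50 uM). After 5 min at room temperature, fluorescence was recorded at 5-min intervals for 30 min.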
USP1 inh – USP1/UAF1 (human) deubiquitinase inhibition | recombinant USP1/UAF1, Ub-Rhodamine cleavage fluorescence | Potency, µM (highest dose often 57.1 µM), without a hit: top-dose activity change, negative = inhibition, actives largely listed as inhibitors | actives 0.23% (n = 390,000) | AID 743255; also: % is scaled to controls: 0 for no effect and ±100 for the full control effect; nearly all actives have a fitted effect of over 60% in size
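1 nM enzyme complex + cpd, 15 min RT; start with Ub-Rho 150nM final; kinetic fluorescence ex 480/em 540, 6 reads q60 s. Buffer 50mM HEPES pH 7.8, 0.5mM EDTA, 0.1 mg/ml BSA, 1mM TCEP, 0.01% Tween-20.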
Numbers without * were called inactive; u = inconclusive; x = no result given; [ ] = another dose, or the depositor's remark. Calls follow the shape of the dose curve; as a rule, active = well fitted curve in the direction sought with a large enough effect; inconclusive = small, poorly fitted or top-dose-only effect, or another doubt; inactive = no such curve, though single readings can be large; an effect the other way counts as inactive or inconclusive. Potency is read from the fitted curve at half-maximal effect.

SMILES	EPAC1 antag	USP2a block	EPAC2 antag	EPAC1 agonist	EPAC2 ag	USP1 inh
COc1ccc2nc3ccccc3nc2c1NC(=O)c1ccc(Cl)cc1Cl	20.9%	6.2%	193.5%	u	100µM*	253.8%
COC(=O)c1ccc2c(c1)N(CC(=O)Nc1cccc(C(F)(F)F)c1)C(=O)c1ccccc1S2	x	x	x	x	x	-15.0%
COc1ccccc1NC(=O)C(=O)NCCc1csc(-c2cccc(F)c2)n1	x	x	x	x	x	0.7%
CNc1ccc(Cl)cc1S(=O)(=O)c1ccccc1[N+](=O)[O-]	-15.5%	x	63.1µM*	-4.1%	6.2%	x
O=C(NCc1ccccc1C(F)(F)F)c1cccc2c1C(=O)c1ccc(N3CCCCC3)cc1S2(=O)=O	3.0%	1.1%	1.9%	13.8%	100µM*	u
Cc1ccc(F)c(NC(=O)/C(C#N)=C(\O)c2ccc(C(C)(C)C)cc2)c1	56.2µM*	5.0%	-22.8%[57.1 µM]	-10.8%	-35.1%	22.4µM*
Cc1cc(C)c2nc3sc(=Cc4ccc(-c5ccccc5C(=O)O)o4)c(=O)n3c2c1	u	x	-8.5%	4.7%	2.6%	x
COC(=O)CN1C(=S)N(c2ccc(OC)cc2)C(=O)/C1=C/c1ccc(OC)cc1	-7.5%	-5.6%	1.1%	-0.6%	3.1%	-21.5%
CCC(C)(C)C1CCc2c(sc(NC(=O)c3ccccc3C(=O)O)c2C#N)C1 (stereo not drawn)	79.4µM*	-8.6%	-15.5%	-7.9%	1.8%	u
O=C(COC(=O)c1c2c(nc3ccccc13)/C(=C/c1ccco1)CC2)NC1CCCC1	u	u	0.1%	-4.0%	0.0%	-6.4%
COc1cccc(CNC(=O)c2ccc3nc(-c4ccc(F)cc4)c(-c4ccc(F)cc4)nc3c2)c1	x	x	x	x	x	-15.6%
O=C(O)CCCN1C(=O)/C(=C\c2ccccc2OCc2ccccc2)SC1=S	50.1µM*	-7.0%	u	-1.0%	7.4%	u
Cc1cccc(-n2c3nc(=O)[nH]c(=O)c-3cc3cc([N+](=O)[O-])ccc32)c1	4.2%	0.8%	-1.0%	4.3%	-5.3%	u
O=c1nc2s/c(=C\c3ccc(-c4ccccc4[N+](=O)[O-])o3)c(=O)n2nc1-c1ccccc1	61.1%	2.8%	25.2%	112µM*	70.8µM*	u
COc1ccc(-c2nc3scc(CCNS(=O)(=O)c4c(C)cc(C)cc4C)n3n2)cc1OC	x	x	x	x	x	-14.8%
Cc1ccc2oc(=O)c(/C=C(\O)c3ccco3)nc2c1	13.7%	-5.9%	214.4%	10.3%	100µM*	u
Cn1c2ccccc2c2cc(/C=N/NC(=O)c3cc(O)ccc3O)ccc21	56.2µM*	4.2%	-0.2%	8.6%	7.5%	u
COc1ccc(Cl)cc1NC(=O)Cn1c(=O)n(-c2ccc(C)cc2)c(=O)c2ccc(C(=O)NCc3ccccc3Cl)cc21	x	x	x	x	x	-18.3%
CCC(C(=O)Nc1ccccc1N1CCCC1)c1ccccc1 (stereo not drawn)	-3.6%	1.0%	5.1%	-1.4%	-5.6%	-8.9%
Oc1ccc(C2=Nn3c(nnc3-c3ccco3)SC2)cc1O	44.7µM*	-0.5%	u	-0.8%	27.8%	-0.3%
CC(Oc1ccc(F)cc1)C(=O)Nc1ccccc1N1CCCCC1 (stereo not drawn)	6.6%	0.5%	-25.0%	4.4%	-5.1%	-13.6%
O=S1(=O)C=C(Oc2ccc(F)cc2)c2ccccc21	0.9%	-1.3%	-1.8%	5.7%	6.1%	-17.8%
CC1CCCCC1NC(=O)COC(=O)c1c2c(nc3ccccc13)/C(=C/c1ccco1)CC2 (stereo not drawn)	44.7µM*	u	15.8%	-36.3%	-3.2%	-22.3%
COCCn1c(N)c(C(=O)NCC2CCCO2)c2nc3ccccc3nc21 (stereo not drawn)	u	-1.1%	-27.2%	-8.3%	3.2%	25.1µM*
O=C(CN1CCCCCC1)Nc1ccccc1Oc1ccccc1	-11.5%	-3.7%	39.8µM*	5.8%	15.8%	-2.0%
SMILES	EPAC1 antag	USP2a block	EPAC2 antag	EPAC1 agonist	EPAC2 ag	USP1 inh
CCOc1cc(C2CC(=O)Nc3c2c(=O)nc(SCc2cccc(Cl)c2)n3C)ccc1O (stereo not drawn)	x	x	x	x	x	-22.4%
CC1Sc2ccc(C(=O)OCc3ccccc3Cl)cc2NC1=O (stereo not drawn)	-0.2%	0.8%	2.8%	50.1µM*	0.4%	-14.4%
O=C(N/N=C/c1ccc(F)cc1)c1cc(-c2ccco2)nc2ccccc12	79.4µM*	u	9.6%	0.0%	-10.8%	-39.5%
CCOc1ccc(NC(=O)CN(C)C(=O)c2cc(C3CC3)nn2-c2ccccc2)cc1OCC	-6.7%	-0.4%	-15.1%	31.6µM*	-8.0%	-11.5%
CC1CCN(c2ccc3c(c2)S(=O)(=O)c2cccc(C(=O)NC4CCCCC4)c2C3=O)CC1	5.3%	1.4%	5.0%	28.2µM*	50.1µM*	u
CCn1c(=O)c(C(=O)Nc2ccccc2S(N)(=O)=O)c(O)c2ccccc21	56.2µM*	u	-4.0%	11.5%	20.1%	-0.2%
O=C(O)c1cc(S(=O)(=O)Nc2ccccc2C(=O)O)ccc1O	-9.9%	0.0%	-2.2%	10.6%	-9.6%	-2.5%
CC1(C(=O)NS(=O)(=O)c2ccc3c(c2)CCO3)CCN1C(=O)C1(c2ccc(Cl)cc2)CCC1 (stereo not drawn)	50.1µM*	x	u	-5.4%	8.5%	x
Cc1cc(NS(=O)(=O)c2ccc(NC(=O)COc3c(C)cc(Br)cc3C)cc2)no1	-4.0%	-1.8%	17.8µM*	-0.7%	-7.6%	-11.9%
CC(C)C(=O)NC(c1cccs1)c1cc([N+](=O)[O-])c2cccnc2c1O (stereo not drawn)	-22.5%	-8.6%	-12.3%	11.4%	-0.9%	-10.2%
C=CC1=C2C=C(C3CC3)N(C3CC3)C=C2C(=O)C(C)(OC(=O)c2ccco2)C1=O (stereo not drawn)	2.1%	x	3.4%	-12.9%	3.7%	u
Cc1n[nH]c(C)c1N1C(=O)c2cccc3c(N4CCCCCC4)ccc(c23)C1=O	0.0%	u	53.9%	u	29.9%	25.1µM*
Cc1ccc(N2C(=O)CS(=O)(=O)C23C(=O)N(Cc2ccccc2F)c2ccccc23)cc1Cl (stereo not drawn)	x	x	x	x	x	-22.6%
COc1cccc(CSc2nc3n(n2)C(c2cccs2)C(C(=O)Nc2ccccc2C)=C(C)N3)c1 (stereo not drawn)	x	x	x	x	x	-20.1%
O=C(NCCC1=CCCCC1)c1cc(S(=O)(=O)N2CCOCC2)ccc1Cl	-8.7%	1.4%	3.7%	2.3%	3.2%	-6.4%
CN(C)c1ccc(C(=O)c2ccc(O)cc2O)cc1	1.8%	-6.5%	-5.1%	4.1%	-7.7%	-9.1%
